Among the data in the supplement of paper PMC13380429 are morphology score and SARS-CoV-2 infection rate values, retold here.

Test [1] deals with Vero E6 infected with SARS-CoV-2. Kind of test: morphology score (similarity to uninfected cells); higher = more like uninfected cells. The conditions noted are these: 24 h.
Test [2] shares this test system. Nature of the test: SARS-CoV-2 infection rate relative to infected DMSO; higher = more infection, active = 60 or less. The conditions noted are these: 24 h.

Take `COc1cc(/C=C/C(=O)CC(=O)/C=C/c2ccc(O)c(OC)c2)ccc1O` [curcumin] (10 µM): in test [1], the morphology score amounted to 0.548. The SARS-CoV-2 infection rate in test [2] is 61.5% (inactive).

Turning to `COc1ccc(C2C(=O)c3ccccc3C2=O)cc1` [anisindione] (10 µM), in test [1], the morphology score was -0.177. In addition, the SARS-CoV-2 infection rate in test [2] was 114% (inactive).

For the compound `CCC(C)(C)C(=O)O[C@H]1C[C@@H](C)C=C2C=C[C@H](C)[C@H](CC[C@@H]3C[C@@H](O)CC(=O)O3)[C@H]21` [simvastatin] (0.833333 µM), the morphology score in test [1] is -0.0774. In addition, in test [2], the SARS-CoV-2 infection rate is 26.5% (active).

On to `CC(C)N(CCCCOCC(=O)NS(C)(=O)=O)c1cnc(-c2ccccc2)c(-c2ccccc2)n1` [selexipag] (10 µM), for which the morphology score in test [1] is -0.0772. Moreover, the SARS-CoV-2 infection rate in test [2] was 116% (inactive).

With `CC(C)(C)C[C@@H]1N[C@@H](C(=O)N[C@H]2CC[C@H](O)CC2)[C@H](c2cccc(Cl)c2F)[C@]12C(=O)Nc1cc(Cl)ccc12` (10 µM), the morphology score in test [1] was -0.042. For the same compound, the SARS-CoV-2 infection rate in test [2] was 113% (inactive).

`Cn1cc(C(=O)c2cccc3ccccc23)cc1C(=O)O` [napirimus] (10 µM) showed a morphology score in test [1] of 0.122. In test [2], the SARS-CoV-2 infection rate was 107% (inactive).

Compound `CN(C)C(=O)c1ccc(S(=O)(=O)c2ccc(NC(=O)[C@@](C)(O)C(F)(F)F)c(Cl)c2)cc1` (10 µM) had a morphology score in test [1] of 0.28. The SARS-CoV-2 infection rate in test [2] was 104% (inactive).

For `CC(C)[C@H](CO)Nc1nc(Nc2cccc(Cl)c2)c2ncn(C(C)C)c2n1` [purvalanol-A] (0.833333 µM), the morphology score in test [1] is -0.028. Besides, the SARS-CoV-2 infection rate in test [2] was 109% (inactive).

`O=C(O)CCCO` (10 µM) came in with a morphology score in test [1] of 0.0908. For the same compound, the SARS-CoV-2 infection rate in test [2] is 104% (inactive).
